Experimental data: the supplement of paper PMC10849652
About 7,900 targets were measured; listed, in parts, are those with a hit and a random draw of the rest. About 0.6% of all pairs of compound and target were hits. A number with no mark means an inactive call.

Chain of UniProt Q96F25 (Q96F25 whole entry, looked up): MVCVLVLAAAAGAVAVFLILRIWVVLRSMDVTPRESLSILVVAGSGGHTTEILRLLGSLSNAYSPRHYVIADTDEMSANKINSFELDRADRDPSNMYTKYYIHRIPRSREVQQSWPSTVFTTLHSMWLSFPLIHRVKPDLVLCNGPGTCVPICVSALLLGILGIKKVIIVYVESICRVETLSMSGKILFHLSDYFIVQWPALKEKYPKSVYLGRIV
Chain of UniProt Q8N5I2 (Q8N5I2 whole entry, looked up): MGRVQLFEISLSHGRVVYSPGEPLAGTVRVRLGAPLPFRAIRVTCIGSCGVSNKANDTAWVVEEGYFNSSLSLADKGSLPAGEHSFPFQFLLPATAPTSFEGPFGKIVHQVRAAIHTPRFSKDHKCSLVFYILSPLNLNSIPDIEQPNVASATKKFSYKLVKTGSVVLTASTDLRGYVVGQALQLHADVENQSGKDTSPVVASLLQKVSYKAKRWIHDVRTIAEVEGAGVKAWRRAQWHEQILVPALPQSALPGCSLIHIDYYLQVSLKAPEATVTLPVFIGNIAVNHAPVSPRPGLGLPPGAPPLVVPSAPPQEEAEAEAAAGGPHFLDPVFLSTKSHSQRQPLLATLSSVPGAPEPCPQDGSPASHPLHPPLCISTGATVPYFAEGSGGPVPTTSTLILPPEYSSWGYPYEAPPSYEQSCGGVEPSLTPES
Chain of UniProt P00966 (P00966 whole entry, looked up): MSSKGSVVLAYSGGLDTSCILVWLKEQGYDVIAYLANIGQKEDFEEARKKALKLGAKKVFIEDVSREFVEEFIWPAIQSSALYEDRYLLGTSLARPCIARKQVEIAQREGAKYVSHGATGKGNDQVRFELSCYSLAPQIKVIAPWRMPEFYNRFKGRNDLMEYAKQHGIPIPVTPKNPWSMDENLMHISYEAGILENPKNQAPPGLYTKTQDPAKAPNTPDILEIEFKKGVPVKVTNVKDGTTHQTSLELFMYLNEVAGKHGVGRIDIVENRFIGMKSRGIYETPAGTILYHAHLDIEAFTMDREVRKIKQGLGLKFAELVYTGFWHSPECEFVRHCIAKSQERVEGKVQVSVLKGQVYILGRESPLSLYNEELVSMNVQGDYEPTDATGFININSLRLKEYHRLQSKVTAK
Chain of UniProt Q96G97 (Q96G97 whole entry, looked up): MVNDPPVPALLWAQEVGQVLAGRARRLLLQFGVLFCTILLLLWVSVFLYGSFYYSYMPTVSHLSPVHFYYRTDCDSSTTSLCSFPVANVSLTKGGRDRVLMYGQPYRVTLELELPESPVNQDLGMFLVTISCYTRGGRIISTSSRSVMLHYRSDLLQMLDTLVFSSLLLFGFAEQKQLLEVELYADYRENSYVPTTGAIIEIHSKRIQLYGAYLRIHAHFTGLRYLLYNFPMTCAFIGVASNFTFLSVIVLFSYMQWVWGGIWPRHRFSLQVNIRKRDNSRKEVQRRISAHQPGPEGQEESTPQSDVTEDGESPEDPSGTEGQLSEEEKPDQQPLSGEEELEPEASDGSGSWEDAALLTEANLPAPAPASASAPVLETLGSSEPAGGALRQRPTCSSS
Chain of UniProt Q04771 (Q04771 whole entry, looked up): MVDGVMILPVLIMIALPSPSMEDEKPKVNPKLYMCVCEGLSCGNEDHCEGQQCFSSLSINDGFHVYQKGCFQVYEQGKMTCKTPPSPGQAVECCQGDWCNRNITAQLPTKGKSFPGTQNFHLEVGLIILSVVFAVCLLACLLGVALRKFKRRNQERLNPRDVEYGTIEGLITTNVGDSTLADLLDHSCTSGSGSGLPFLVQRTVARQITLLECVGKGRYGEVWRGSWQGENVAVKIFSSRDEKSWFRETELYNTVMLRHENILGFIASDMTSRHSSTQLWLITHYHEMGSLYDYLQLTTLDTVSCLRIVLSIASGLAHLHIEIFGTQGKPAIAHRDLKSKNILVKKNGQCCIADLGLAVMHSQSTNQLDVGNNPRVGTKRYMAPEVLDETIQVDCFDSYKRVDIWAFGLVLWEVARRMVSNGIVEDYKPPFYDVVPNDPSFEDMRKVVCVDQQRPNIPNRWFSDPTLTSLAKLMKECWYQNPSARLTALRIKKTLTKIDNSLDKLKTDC
Chain of UniProt P49189 (P49189 whole entry, looked up): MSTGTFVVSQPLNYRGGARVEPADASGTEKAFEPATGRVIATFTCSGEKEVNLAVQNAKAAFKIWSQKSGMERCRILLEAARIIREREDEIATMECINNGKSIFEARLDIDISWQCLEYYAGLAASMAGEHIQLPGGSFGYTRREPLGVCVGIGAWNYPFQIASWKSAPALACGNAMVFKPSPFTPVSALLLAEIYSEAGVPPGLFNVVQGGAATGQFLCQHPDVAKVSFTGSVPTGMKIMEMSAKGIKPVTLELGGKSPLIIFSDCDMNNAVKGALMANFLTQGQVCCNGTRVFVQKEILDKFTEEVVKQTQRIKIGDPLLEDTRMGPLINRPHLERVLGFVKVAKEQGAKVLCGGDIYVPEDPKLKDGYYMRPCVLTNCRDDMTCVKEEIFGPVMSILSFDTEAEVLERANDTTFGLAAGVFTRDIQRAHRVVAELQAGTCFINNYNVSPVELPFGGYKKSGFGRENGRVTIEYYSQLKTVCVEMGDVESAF
Chain of UniProt Q9HCU9 (Q9HCU9 whole entry, looked up): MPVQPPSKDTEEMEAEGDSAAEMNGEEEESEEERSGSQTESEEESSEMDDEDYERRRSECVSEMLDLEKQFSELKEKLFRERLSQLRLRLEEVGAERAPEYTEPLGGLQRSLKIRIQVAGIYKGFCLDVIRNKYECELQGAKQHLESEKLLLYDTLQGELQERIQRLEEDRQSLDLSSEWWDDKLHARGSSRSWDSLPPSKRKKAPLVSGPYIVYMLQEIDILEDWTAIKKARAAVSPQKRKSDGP
Chain of UniProt P42331 (P42331 whole entry, looked up): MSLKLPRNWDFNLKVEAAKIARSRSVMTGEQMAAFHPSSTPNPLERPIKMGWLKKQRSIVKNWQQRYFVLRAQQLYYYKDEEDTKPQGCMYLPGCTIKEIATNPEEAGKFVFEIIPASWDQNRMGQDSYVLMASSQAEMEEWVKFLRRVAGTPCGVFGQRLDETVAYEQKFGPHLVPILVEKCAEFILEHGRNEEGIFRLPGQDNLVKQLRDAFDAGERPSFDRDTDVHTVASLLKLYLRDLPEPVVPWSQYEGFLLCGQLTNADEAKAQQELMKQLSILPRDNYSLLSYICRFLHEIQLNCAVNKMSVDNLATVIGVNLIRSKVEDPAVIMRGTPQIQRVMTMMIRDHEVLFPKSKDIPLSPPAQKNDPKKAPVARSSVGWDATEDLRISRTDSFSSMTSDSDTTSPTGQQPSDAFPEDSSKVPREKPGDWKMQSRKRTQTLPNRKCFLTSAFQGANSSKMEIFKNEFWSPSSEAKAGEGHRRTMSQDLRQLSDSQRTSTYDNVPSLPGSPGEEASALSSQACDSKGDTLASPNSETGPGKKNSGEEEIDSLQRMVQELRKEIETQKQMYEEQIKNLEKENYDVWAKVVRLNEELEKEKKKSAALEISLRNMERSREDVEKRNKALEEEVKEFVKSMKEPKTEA
Chain of UniProt Q96KE9 (Q96KE9 whole entry, looked up): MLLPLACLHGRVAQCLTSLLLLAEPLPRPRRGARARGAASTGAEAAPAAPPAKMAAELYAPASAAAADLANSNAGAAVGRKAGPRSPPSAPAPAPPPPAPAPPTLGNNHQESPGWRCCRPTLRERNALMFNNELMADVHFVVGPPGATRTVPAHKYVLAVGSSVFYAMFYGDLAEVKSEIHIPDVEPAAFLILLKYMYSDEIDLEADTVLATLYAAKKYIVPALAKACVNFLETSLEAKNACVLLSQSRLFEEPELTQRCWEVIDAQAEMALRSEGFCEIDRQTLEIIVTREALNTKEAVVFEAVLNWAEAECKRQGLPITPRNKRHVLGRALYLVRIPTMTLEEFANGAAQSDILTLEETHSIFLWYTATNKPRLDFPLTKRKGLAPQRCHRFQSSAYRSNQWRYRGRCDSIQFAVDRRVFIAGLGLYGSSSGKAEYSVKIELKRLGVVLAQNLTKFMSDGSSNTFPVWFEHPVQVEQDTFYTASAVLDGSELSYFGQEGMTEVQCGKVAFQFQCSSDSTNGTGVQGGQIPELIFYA
Chain of UniProt Q13825 (Q13825 whole entry, looked up): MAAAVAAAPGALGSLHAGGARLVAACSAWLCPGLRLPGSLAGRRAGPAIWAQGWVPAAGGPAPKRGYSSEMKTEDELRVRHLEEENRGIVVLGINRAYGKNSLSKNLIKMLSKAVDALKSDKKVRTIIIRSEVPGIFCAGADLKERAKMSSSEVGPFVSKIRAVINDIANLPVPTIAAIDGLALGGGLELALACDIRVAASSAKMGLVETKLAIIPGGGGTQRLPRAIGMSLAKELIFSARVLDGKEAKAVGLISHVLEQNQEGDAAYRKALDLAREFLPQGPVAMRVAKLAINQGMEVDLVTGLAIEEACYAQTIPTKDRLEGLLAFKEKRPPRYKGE
Chain of UniProt Q9UKU0 (Q9UKU0 whole entry, looked up): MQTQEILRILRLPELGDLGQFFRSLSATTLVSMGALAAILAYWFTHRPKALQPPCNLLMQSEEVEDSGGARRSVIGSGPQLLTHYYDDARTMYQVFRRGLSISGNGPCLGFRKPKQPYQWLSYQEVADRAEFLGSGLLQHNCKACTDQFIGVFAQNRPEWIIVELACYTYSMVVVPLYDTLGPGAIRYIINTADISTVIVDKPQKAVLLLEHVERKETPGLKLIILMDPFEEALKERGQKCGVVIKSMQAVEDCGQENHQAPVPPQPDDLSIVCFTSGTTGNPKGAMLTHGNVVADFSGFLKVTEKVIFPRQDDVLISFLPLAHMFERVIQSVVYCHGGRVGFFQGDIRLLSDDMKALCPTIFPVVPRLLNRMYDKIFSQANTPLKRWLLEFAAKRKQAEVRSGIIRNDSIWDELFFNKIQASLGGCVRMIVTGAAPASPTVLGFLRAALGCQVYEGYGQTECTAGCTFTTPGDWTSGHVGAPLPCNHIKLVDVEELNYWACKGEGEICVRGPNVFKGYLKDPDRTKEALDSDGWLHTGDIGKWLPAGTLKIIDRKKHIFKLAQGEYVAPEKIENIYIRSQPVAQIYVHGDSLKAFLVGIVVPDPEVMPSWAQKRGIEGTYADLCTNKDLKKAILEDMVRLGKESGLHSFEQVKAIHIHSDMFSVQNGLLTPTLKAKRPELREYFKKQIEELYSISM

Each target was assayed with C[C@H](Nc1ncnc2nc[nH]c12)c1cc2cccc(Cl)c2c(=O)n1-c1ccccc1 [duvelisib] (assay: log2 fold change, soluble protein after heating vs DMSO (PISA); higher = thermal stabilisation; K562 cells, 10 uM, 30 min; active = over 0.2 and 3.5 SD of the protein, either way, in both replicates (recomputed)).
How it was run: (§1)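 K562 cells at 2×10^6 cells/mL were exposed to 10 μM compound for 30 min, then aliquots were heated for 3 min across 48°C-58°C, pooled, and extracted in PBS containing 0.5% NP-40 at 4°C. The supernatant after 21,000xg for 90 min was taken as soluble protein and measured by TMTpro 16plex LC-MS/MS with channel sums equalised. Thermal stability is reported relative to control samples, with values from duplicates. Fold changes are given on a log2 scale.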
AARSD1 (UniProt Q9BTE6) showed a log2 fold change of -0.258. In the case of BDH2 (UniProt Q9BUT1), the log2 fold change is reported as -0.01. For AUH (UniProt Q13825), the log2 fold change was -0.036. ACVR1 (UniProt Q04771) gave a log2 fold change of 0.074. For ARHGAP25 isoform 4 (UniProt P42331), the log2 fold change was -0.067. Target ALDH9A1 (UniProt P49189) has a log2 fold change of 0.002. BRD4 (UniProt O60885) showed a log2 fold change of 0.207. In the case of ALG14 (UniProt Q96F25), the log2 fold change is reported as 0.01. With BSCL2 isoform 4 (UniProt Q96G97) the log2 fold change was 0.129. In the case of ARHGAP4 isoform 2 (UniProt P98171), the log2 fold change is reported as -0.202. AUNIP isoform 2 (UniProt Q9H7T9) was tested, and the log2 fold change was 0.157. ARRDC1 (UniProt Q8N5I2) showed a log2 fold change of -0.263. With ABHD11 (UniProt Q8NFV4) the log2 fold change was 0.144. In the case of BRD3 (UniProt Q15059), the log2 fold change is reported as 0.193. In the case of ATR (UniProt Q13535), the log2 fold change is reported as 0.004. In the case of AURKA (UniProt O14965), the log2 fold change is reported as -0.058. Target ACSL6 isoform 1 (UniProt Q9UKU0) has a log2 fold change of -0.068. ASS1 (UniProt P00966) was tested, and the log2 fold change was 0.039. In the case of BTBD6 (UniProt Q96KE9), the log2 fold change is reported as 0.125. In the case of ACTBL2 (UniProt Q562R1), the log2 fold change is reported as -0.091. Work on BRMS1 (UniProt Q9HCU9) yielded a log2 fold change of 0.049.

The targets below were run with Cc1cc(Nc2cc(CN3CCOCC3)c3nc(C)c(Cc4ccc(Cl)cc4F)n3n2)n[nH]1 [gandotinib] in the same assay as above.
How it was run: as §1
Target BDH2 (UniProt Q9BUT1) has a log2 fold change of 0.011. With AUH (UniProt Q13825) the log2 fold change was -0.127. In the case of ACVR1 (UniProt Q04771), the log2 fold change is reported as 0.109. ARHGAP25 isoform 4 (UniProt P42331) showed a log2 fold change of -0.056. ALDH9A1 (UniProt P49189) was tested, and the log2 fold change was 0.356 (active). ALDH2 isoform 2 (UniProt P05091) was tested, and the log2 fold change was -0.027. BRD4 (UniProt O60885) gave a log2 fold change of -0.034. ACTR3B (UniProt Q9P1U1) was tested, and the log2 fold change was 0.024. ATF1 (UniProt P18846) showed a log2 fold change of 0.067. BAP18 isoform 3 (UniProt Q8IXM2) gave a log2 fold change of 0.147. ALG14 (UniProt Q96F25) was tested, and the log2 fold change was -0.798 (active). Work on BSCL2 isoform 4 (UniProt Q96G97) yielded a log2 fold change of -0.086. ARRDC1 (UniProt Q8N5I2) gave a log2 fold change of 0.1. Work on ATXN3 isoform 1 (UniProt P54252) yielded a log2 fold change of -0.028. ABHD11 (UniProt Q8NFV4) was tested, and the log2 fold change was 0.389 (active). BRD3 (UniProt Q15059) was tested, and the log2 fold change was -0.081. Target ATR (UniProt Q13535) has a log2 fold change of -0.09. In the case of AURKA (UniProt O14965), the log2 fold change is reported as 1.01 (active). ACSL6 isoform 1 (UniProt Q9UKU0) showed a log2 fold change of -0.145. ASS1 (UniProt P00966) showed a log2 fold change of -0.014. Target BTBD6 (UniProt Q96KE9) has a log2 fold change of 0.64. For ACTBL2 (UniProt Q562R1), the log2 fold change was -0.828. Target BRMS1 (UniProt Q9HCU9) has a log2 fold change of -0.174. ADD1 isoform 4 (UniProt P35611) gave a log2 fold change of -0.153.

These targets were tested with Cc1cc(Nc2cc(N3CCN(C)CC3)nc(Sc3ccc(NC(=O)C4CC4)cc3)n2)n[nH]1 [tozasertib] in the same assay as above.
How it was run: as §1
With AP2S1 (UniProt M0QZ21) the log2 fold change was -0.253. Target BRAF, A0A2R8Y8E0 has a log2 fold change of 0.248. Work on AUH (UniProt Q13825) yielded a log2 fold change of -0.098. ACVR1 (UniProt Q04771) was tested, and the log2 fold change was 0.014. ARHGAP25 isoform 4 (UniProt P42331) showed a log2 fold change of 0.111. ALDH9A1 (UniProt P49189) showed a log2 fold change of -0.052. For BAIAP2 isoform 4 (UniProt Q9UQB8), the log2 fold change was 0.042. With ALDH2 isoform 2 (UniProt P05091) the log2 fold change was -0.224. BRD4 (UniProt O60885) gave a log2 fold change of 0.033. ACTR3B (UniProt Q9P1U1) gave a log2 fold change of -0.02. ATF1 (UniProt P18846) gave a log2 fold change of 0.113. In the case of BAP18 isoform 3 (UniProt Q8IXM2), the log2 fold change is reported as 0.012. For ALG14 (UniProt Q96F25), the log2 fold change was -0.134. BSCL2 isoform 4 (UniProt Q96G97) showed a log2 fold change of 0.008. ARHGAP4 isoform 2 (UniProt P98171) gave a log2 fold change of 0.105. For AUNIP isoform 2 (UniProt Q9H7T9), the log2 fold change was -0.203. ARRDC1 (UniProt Q8N5I2) showed a log2 fold change of -0.075. ANGEL1 (UniProt Q9UNK9) was tested, and the log2 fold change was -0.077. Work on ATXN3 isoform 1 (UniProt P54252) yielded a log2 fold change of -0.163. ABHD11 (UniProt Q8NFV4) showed a log2 fold change of -0.039. Work on AZI2 (UniProt Q9H6S1) yielded a log2 fold change of 0.329. BRD3 (UniProt Q15059) showed a log2 fold change of -0.027. Work on ATR (UniProt Q13535) yielded a log2 fold change of -0.038. ACSL6 isoform 1 (UniProt Q9UKU0) gave a log2 fold change of -0.052. For ASS1 (UniProt P00966), the log2 fold change was -0.085. With BTBD6 (UniProt Q96KE9) the log2 fold change was -0.105. BRMS1 (UniProt Q9HCU9) gave a log2 fold change of -0.094.
